According to PubChem BioAssay (NCATS):
Where “and” joins values, the source holds several entries; their conditions need not be identical. Equal values may be shown once. Inconclusive results are not listed. Some structures have more than one record in an assay (separate samples or runs), and their calls can disagree. Calls of active or inactive are those of the source. Calls come from the whole dose curve; as a rule, active = well fitted curve in the direction sought with a large enough effect; inconclusive = small, poorly fitted or top-dose-only effect, or another doubt; inactive = no such curve, though single readings can be large; an effect the other way counts as inactive or inconclusive.

Tests used:
[1] = qHTS Screen of the MIPE 4.0 Collection Against Ewings Sarcoma (RDES) (AID 1259252); note: nearly all actives have a fitted effect of over 35% in size; note: potency is the fitted concentration of half-maximal effect
In short: (§1)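 Log-phase cells in RPMI with 5% FBS attached for 4 h, then received compounds as a titration for 48 h at 37C, 5% CO2. Viability was read by CellTiter-Glo luminescence and normalized to DMSO and no-cell wells.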

[2] = qHTS Screen of the MIPE 4.0 Collection Against Ewings Sarcoma (TC71) (AID 1259253); note: nearly all actives have a fitted effect of over 40% in size; note: potency is the fitted concentration of half-maximal effect
In short: as §1

[3] = qHTS Screen of the MIPE 4.0 Collection Against Ewings Sarcoma (EW8) (AID 1259255); note: nearly all actives have a fitted effect of over 35% in size; note: potency is the fitted concentration of half-maximal effect
In short: as §1

[4] = qHTS Screen of the MIPE 4.0 Collection Against Ewings Sarcoma (TC32) (AID 1259256); note: nearly all actives have a fitted effect of over 45% in size; note: potency is the fitted concentration of half-maximal effect
In short: as §1

[5] = Identifying Small Molecule Inhibitors of Pancreatic Cancer Stem Cells (A2780, Spheroid) (AID 1259357); settings: Potency: A2780 spheroid viability; note: potency is the fitted concentration of half-maximal effect;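 note: spheroids pre-formed over 14 days in stem cell medium on hydrogel; compound exposure lasted 48 h before the ATP luminescence read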
In short: (§2)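 Adherent (2D) versus sphere (3D) formats; spheres generated 14 d in SCM beforehand. Compound transferred by pin tool after 4 h, 48 h incubation, CellTiter-Glo endpoint.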

[6] = Identifying Small Molecule Inhibitors of Pancreatic Cancer Stem Cells (SN12C, Adherent) (AID 1259358);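 note: cell survival measured after 48 h of compound exposure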; note: potency is the fitted concentration of half-maximal effect
In short: (§3)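 Spheroids grown 14 days in stem cell media on hydrogel-coated nonadherent plates; 2D lines seeded directly. Compounds added after 4 h attachment, 48 h at 37C, 5% CO2; CellTiter-Glo luminescence normalized to DMSO (no inhibition) and no-cell wells (full inhibition).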

[7] = Identifying Small Molecule Inhibitors of Pancreatic Cancer Stem Cells (SN12C, Spheroid) (AID 1259360); settings: Potency: SN12C spheroid viability; note: potency is the fitted concentration of half-maximal effect
In short: as §2

[8] = Identifying Small Molecule Inhibitors of Pancreatic Cancer Stem Cells (A278, Adherent) (AID 1259361); note: nearly all actives have a fitted effect of over 35% in size
In short: as §3

[9] = Identifying Small Molecule Inhibitors of Pancreatic Cancer Stem Cells (Panc1, Adherent) (AID 1259362); settings: Potency: viability; note: potency is the fitted concentration of half-maximal effect
In short: as §2

[10] = NS1 protein of Zika virus - qHTS assay to identify small molecule inhibitors in human HEK 293 cells (AID 1347053); note: nearly all actives have a fitted effect of over 55% in size; note: potency is the fitted concentration of half-maximal effect
In short: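 Readout was TR-FRET using paired anti-NS1 antibodies after 24 h infection of HEK 293 cells with ZIKV MR766 (MOI = 0.5). Compound preceded virus by 1 h; reduced signal reflects lower NS1 expression.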

[11] = qHTS assay to identify small molecule inhibitors of chordoma cells - UCH-1 (AID 1259355); note: nearly all actives have a fitted effect of over 55% in size
In short: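 Screening used approved and investigational drugs in 15-point titration against 800 seeded cells per well. A fixed combination of auranofin with camptothecin, doxorubicin, rubitecan and topotecan followed compound addition, and growth was scored by CellTiter-Glo after 48hr.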

[12] = qHTS assay to identify small molecule inhibitors of chordoma cells - UCH-2 (AID 1259356); note: series mostly up to about 46 µM
[13] = P-glycoprotein substrates identified in KB-8-5-11 adenocarcinoma cell line, qHTS therapeutic library screen (AID 1346987); note: nearly all actives have a fitted effect of over 65% in size; note: potency is the fitted concentration of half-maximal effect
In short: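 In this qHTS, P-gp-rich KB-8-5-11 cells received library compounds across a concentration range. Viability was quantified by luminescence after 72 h at 37 degree C.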

[14] = P-glycoprotein substrates identified in KB-3-1 adenocarcinoma cell line, qHTS therapeutic library screen (AID 1346986); note: nearly all actives have a fitted effect of over 60% in size;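 note: potency is the fitted concentration of half-maximal effect; potency is for cytotoxicity meaning loss of cell viability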
In short: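 Viability by CellTiter-Glo after 72 h compound exposure at 37 degree C, 5% CO2. Cytotoxic call: curve class -1.1 to -2.4, maximum response >50%, AC50 < 10 uM, compared across KB-3-1 and P-gp-overexpressing KB-8-5-11.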

Cc1ccc(C(=O)Nc2ccc(CN3CCN(C)CC3)c(C(F)(F)F)c2)cc1C#Cc1cnc2cccnn12
active: Potency [1] 5260 nM | Potency [2] 4690 nM | Potency [3] 5900 nM | Potency [4] 5900 nM | Potency [5] 14800 nM | Potency [6] 16600 nM | Potency [7] 23500 nM | IC50 (viability decrease) [8] 5260 nM | Potency [9] 23500 nM | Potency [10] 11800 nM

Nc1ccn([C@@H]2CS[C@H](CO)O2)c(=O)n1
inactive: Potency [1] | Potency [2] | Potency [3] | Potency [4] | Potency [11] | outcome [12]

CN[C@H]1CCc2cc(OC)c(OC)c(OC)c2-c2ccc(OC)c(=O)cc21
inactive: Potency [4] | outcome [12]
active: Potency [1] 2.1 nM | Potency [2] 3.3 nM | Potency [3] 1.9 nM | Potency [13] 18.7 nM and 1.16 µM | Potency [10] 8.3 nM

CC(=O)OCCN1C(=O)c2c(C)nc3ccc(S(=O)(=O)N4CCOCC4)cc3c2C1=O
active: Potency [9] 10500 nM
inactive: Potency [1] | Potency [2] | Potency [3] | Potency [4] | Potency [5] | Potency [7] | IC50 (viability decrease) [8] | Potency [14]

COC(=O)C1=C(C)NC(C)=C(C(=O)OCCN2CCN(C(c3ccccc3)c3ccccc3)CC2)C1c1cccc([N+](=O)[O-])c1 (centres undefined)
inactive: Potency [1] | Potency [2] | Potency [3] | Potency [4] | outcome [12]
20.6 µM (active) and inactive: Potency [13]

Nc1ccn([C@@H]2O[C@H](CO)[C@H](O)C2(F)F)c(=O)n1
inactive: outcome [12]
active: Potency [1] 52.6 nM | Potency [2] 41.8 nM | Potency [3] 16.6 nM | Potency [4] 18.7 nM | Potency [10] 743 nM

Nc1ccc(C(=O)c2cc3c(ccc4ccccc43)[nH]2)cc1
active: Potency [1] 2640 nM | Potency [2] 3320 nM | Potency [3] 1870 nM | Potency [4] 1870 nM | Potency [5] 2090 nM | Potency [9] 2960 nM | Potency [13] 1.18 µM | Potency [10] 18700 nM
inactive: Potency [6] | Potency [7]

Cc1c(NC(=O)OC[C@@H]2COCCN2)cn2ncnc(Nc3ccc4c(cnn4Cc4cccc(F)c4)c3)c12
active: Potency [1] 166 nM | Potency [2] 1050 nM | Potency [3] 1480 nM | Potency [4] 935 nM

CNC(=O)c1cc(Oc2ccc(NC(=O)Nc3cc(C(C)(C)C)nn3-c3ccc4ncccc4c3)c(F)c2)ccn1
active: Potency [1] 20900 nM | Potency [2] 16600 nM | Potency [3] 18700 nM | Potency [4] 20900 nM

O=C(O)CO.[NH2-].[NH2-].[Pt+2]
inactive: Potency [1] | Potency [2] | Potency [3] | Potency [4] | Potency [11] | outcome [12] | Potency [13]

CN(c1ncccc1CNc1nc(Nc2ccc3c(c2)CC(=O)N3)ncc1C(F)(F)F)S(C)(=O)=O
active: Potency [1] 11800 nM | Potency [2] 5900 nM | Potency [3] 8330 nM | Potency [4] 10500 nM | Potency [5] 5260 nM | Potency [7] 20900 nM | IC50 (viability decrease) [8] 2960 nM | Potency [14] 5170 nM

CC(C)(C)NC(=O)[C@H]1CN(Cc2cccnc2)CCN1C[C@@H](O)C[C@@H](Cc1ccccc1)C(=O)N[C@H]1c2ccccc2C[C@H]1O
inactive: Potency [11] | outcome [12]
active: Potency [1] 1050 nM | Potency [2] 1180 nM | Potency [3] 4180 nM | Potency [4] 1320 nM | Potency [13] 23.5 µM

COc1cc2c(cc1-c1c(C)noc1C)ncc1[nH]c(=O)n([C@H](C)c3ccccn3)c12
active: Potency [1] 6620 nM | Potency [2] 4690 nM | Potency [3] 18700 nM | Potency [4] 4690 nM

CC1(C)CCC(c2ccc(Cl)cc2)=C(CN2CCN(c3ccc(C(=O)NS(=O)(=O)c4ccc(N[C@H](CCN5CCOCC5)CSc5ccccc5)c(S(=O)(=O)C(F)(F)F)c4)cc3)CC2)C1
active: Potency [1] 26400 nM | Potency [2] 18700 nM | Potency [3] 29600 nM | Potency [4] 5260 nM | Potency [5] 20900 nM | Potency [7] 16600 nM | IC50 (viability decrease) [8] 23500 nM
inactive: Potency [13] | Potency [10]

C=CC(=O)Nc1cc2c(Nc3ccc(F)c(Cl)c3)ncnc2cc1C#CC(C)(C)N1CCN(C)CC1
active: Potency [1] 1870 nM | Potency [2] 2640 nM | Potency [3] 2350 nM | Potency [4] 1320 nM | Potency [5] 16600 nM | Potency [6] 13200 nM | Potency [7] 6620 nM | IC50 (viability decrease) [8] 6620 nM | Potency [9] 11800 nM | Potency [14] 9200 nM | Potency [13] 16.4 µM | Potency [10] 13200 nM

COC(=O)[C@]12CCC(C)(C)C[C@@H]1[C@@H]1C(=O)C=C3[C@@]4(C)C=C(C#N)C(=O)C(C)(C)[C@@H]4CC[C@@]3(C)[C@]1(C)CC2
active: Potency [1] 372 nM | Potency [2] 264 nM | Potency [3] 296 nM | Potency [4] 118 nM | Potency [5] 1320 nM | Potency [6] 2640 nM | Potency [7] 2350 nM | IC50 (viability decrease) [8] 1050 nM | Potency [9] 2960 nM | Potency [10] 1320 nM

CN1CC[C@@H](c2c(O)cc(O)c3c(=O)cc(-c4ccccc4Cl)oc23)[C@@H](O)C1
active: Potency [1] 148 nM | Potency [2] 74.3 nM | Potency [3] 118 nM | Potency [4] 148 nM | Potency [5] 74.3 nM | Potency [6] 187 nM | Potency [7] 118 nM | IC50 (viability decrease) [8] 37.2 nM | Potency [9] 132 nM | Potency [13] 0.209 µM
